From paper PMC7862700, “An all-to-all approach to the identification of sequence-specific readers for epigenetic DNA modifications on cytosine”

Assays:
Experiment in all cases: DAPPL (digital affinity profiling via proximity ligation, sequencing); 10 mM Tris-HCl pH 7.5, 50 mM NaCl, 1 mM DTT, 4% glycerol, room temperature, 30 min; GST-TFs on glutathione beads, 16-mer random dsDNA library, 0.1% formaldehyde crosslink after washing; high values mean tight binding
Settings in all cases: protein: recombinant; tags: N-terminal GST; dsDNA, one strand shown
FLI1 = molecular target: T1, FLI1 (Homo sapiens, UniProt Q01543 1-452)
T1 sequence: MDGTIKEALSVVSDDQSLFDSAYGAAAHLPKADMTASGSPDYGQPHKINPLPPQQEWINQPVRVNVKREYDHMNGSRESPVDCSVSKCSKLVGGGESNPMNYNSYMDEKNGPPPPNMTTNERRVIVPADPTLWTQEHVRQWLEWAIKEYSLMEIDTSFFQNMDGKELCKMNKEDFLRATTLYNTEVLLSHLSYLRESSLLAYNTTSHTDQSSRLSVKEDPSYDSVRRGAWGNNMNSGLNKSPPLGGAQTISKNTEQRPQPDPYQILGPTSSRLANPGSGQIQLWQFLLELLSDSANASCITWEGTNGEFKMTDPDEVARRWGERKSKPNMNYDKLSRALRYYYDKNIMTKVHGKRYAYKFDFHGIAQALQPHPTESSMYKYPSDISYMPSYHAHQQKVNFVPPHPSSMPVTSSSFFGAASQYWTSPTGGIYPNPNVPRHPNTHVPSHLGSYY
In short: (§1)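 Beads coated with glutathione captured GST-fused human transcription factors that had been expressed in yeast, and the factors were then given DNA barcodes and pooled with a tag-only sample. The pools were incubated with 200 nmole of a random double-stranded 16-mer DNA library in Tris/NaCl/DTT/glycerol buffer for 30 min at room temperature, washed, crosslinked with 0.1% formaldehyde and proximity-ligated with BsaI/T4 ligase at 37 °C for 1 h. PCR amplification and Illumina NextSeq500 sequencing came last. Binding signal is each hexamer's read frequency for a factor divided by its frequency for the tag-only sample.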

ELK1 = molecular target: T2, ELK1 (Homo sapiens, UniProt P19419 1-428)
T2 sequence: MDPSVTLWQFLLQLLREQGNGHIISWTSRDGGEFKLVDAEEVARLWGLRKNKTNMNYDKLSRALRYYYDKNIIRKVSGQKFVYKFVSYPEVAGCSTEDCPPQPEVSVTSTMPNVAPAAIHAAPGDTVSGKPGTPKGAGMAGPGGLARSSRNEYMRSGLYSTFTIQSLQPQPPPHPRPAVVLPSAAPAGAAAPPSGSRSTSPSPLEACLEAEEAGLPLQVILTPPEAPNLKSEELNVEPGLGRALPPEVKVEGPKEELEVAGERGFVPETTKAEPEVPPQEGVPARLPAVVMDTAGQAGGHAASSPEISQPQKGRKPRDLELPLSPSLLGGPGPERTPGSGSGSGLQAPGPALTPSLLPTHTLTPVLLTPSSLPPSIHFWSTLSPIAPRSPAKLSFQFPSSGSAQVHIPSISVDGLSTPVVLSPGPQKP
In short: as §1

GABPA = molecular target: T3, GABPA (Homo sapiens, UniProt Q06546 1-454)
T3 sequence: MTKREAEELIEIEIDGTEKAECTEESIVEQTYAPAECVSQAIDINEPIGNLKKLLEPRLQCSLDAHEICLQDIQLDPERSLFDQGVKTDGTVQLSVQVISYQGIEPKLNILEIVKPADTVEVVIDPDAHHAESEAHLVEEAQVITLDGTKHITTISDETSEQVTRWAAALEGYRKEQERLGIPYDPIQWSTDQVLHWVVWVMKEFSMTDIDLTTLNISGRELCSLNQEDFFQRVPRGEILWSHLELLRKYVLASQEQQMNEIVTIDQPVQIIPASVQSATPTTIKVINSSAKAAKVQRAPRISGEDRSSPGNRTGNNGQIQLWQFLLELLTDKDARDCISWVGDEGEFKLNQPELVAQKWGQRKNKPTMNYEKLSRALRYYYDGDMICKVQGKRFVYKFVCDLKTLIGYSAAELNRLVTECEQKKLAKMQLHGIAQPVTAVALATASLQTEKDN
In short: as §1

ERG = molecular target: T4, ERG (Homo sapiens, UniProt P11308 1-479)
T4 sequence: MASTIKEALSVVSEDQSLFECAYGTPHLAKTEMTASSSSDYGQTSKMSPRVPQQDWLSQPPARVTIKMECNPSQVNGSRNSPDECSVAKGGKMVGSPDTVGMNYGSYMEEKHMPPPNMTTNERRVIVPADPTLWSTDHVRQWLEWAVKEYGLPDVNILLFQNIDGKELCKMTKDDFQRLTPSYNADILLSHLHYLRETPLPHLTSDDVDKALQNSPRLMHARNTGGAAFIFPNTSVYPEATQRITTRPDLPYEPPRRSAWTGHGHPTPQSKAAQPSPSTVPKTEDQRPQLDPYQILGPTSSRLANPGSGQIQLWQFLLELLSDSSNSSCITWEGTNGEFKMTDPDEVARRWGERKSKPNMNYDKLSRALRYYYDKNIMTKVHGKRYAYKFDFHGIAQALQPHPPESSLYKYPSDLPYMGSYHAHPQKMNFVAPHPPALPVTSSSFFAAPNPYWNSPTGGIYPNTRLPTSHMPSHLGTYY
In short: as §1

ELF1 = ELF1 (Homo sapiens, UniProt P32519 1-619)
Sequence of ELF1 (P32519 whole entry): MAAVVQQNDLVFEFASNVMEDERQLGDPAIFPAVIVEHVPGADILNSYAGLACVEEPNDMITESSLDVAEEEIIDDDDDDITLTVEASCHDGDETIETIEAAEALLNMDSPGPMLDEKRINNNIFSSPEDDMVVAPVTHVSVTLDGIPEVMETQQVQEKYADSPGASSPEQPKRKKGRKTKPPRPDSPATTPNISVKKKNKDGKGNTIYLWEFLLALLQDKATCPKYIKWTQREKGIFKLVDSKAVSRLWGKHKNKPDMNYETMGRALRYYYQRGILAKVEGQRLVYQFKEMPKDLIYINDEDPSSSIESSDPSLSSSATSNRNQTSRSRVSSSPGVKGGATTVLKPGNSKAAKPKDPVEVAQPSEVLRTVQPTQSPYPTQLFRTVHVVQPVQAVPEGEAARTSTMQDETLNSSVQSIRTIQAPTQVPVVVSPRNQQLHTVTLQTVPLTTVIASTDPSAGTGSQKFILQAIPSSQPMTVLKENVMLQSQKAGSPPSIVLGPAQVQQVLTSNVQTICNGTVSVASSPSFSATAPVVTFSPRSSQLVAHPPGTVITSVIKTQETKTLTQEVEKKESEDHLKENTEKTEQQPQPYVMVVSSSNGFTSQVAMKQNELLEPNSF
In short: as §1

EHF = molecular target: T5, EHF (Homo sapiens, UniProt Q9NZC4 1-300)
T5 sequence: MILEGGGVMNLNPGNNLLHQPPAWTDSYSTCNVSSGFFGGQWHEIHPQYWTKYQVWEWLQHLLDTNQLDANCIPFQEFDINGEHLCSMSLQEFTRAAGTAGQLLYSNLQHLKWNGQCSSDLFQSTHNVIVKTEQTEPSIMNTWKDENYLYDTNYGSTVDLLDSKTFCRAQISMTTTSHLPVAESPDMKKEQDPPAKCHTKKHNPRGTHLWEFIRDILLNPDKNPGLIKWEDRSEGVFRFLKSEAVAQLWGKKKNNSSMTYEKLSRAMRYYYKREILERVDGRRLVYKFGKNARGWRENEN
In short: as §1

SPI1 = SPI1 (Homo sapiens, UniProt P17947 1-270)
In short: as §1

SPIB = SPIB (Homo sapiens, UniProt Q01892 1-262)
Sequence of SPIB (Q01892 whole entry): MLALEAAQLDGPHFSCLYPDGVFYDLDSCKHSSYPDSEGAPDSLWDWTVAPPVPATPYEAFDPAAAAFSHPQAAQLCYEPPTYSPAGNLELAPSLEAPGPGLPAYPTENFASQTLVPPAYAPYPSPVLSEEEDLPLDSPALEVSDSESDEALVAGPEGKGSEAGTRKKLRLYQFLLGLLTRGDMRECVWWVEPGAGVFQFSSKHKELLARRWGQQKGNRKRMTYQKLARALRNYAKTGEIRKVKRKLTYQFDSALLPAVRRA
In short: as §1

ELK3 = molecular target: T6, ELK3 (Homo sapiens, UniProt P41970 1-407)
T6 sequence: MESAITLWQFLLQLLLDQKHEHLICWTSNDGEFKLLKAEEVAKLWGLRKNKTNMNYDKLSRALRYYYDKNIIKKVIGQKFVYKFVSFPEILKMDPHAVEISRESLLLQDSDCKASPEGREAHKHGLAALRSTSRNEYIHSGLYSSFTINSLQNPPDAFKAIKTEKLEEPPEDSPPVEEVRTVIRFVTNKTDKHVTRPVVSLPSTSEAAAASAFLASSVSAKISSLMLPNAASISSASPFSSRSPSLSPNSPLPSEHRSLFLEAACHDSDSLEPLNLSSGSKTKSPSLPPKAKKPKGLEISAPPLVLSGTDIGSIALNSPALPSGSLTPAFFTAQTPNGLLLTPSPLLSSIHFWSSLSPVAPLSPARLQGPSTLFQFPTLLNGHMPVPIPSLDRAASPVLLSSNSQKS
In short: as §1

Sequence	binding signal (FLI1)	binding signal (ELK1)	binding signal (GABPA)	binding signal (ERG)	binding signal (ELF1)	binding signal (EHF)	binding signal (SPI1)	binding signal (SPIB)	binding signal (ELK3)
AACCAC	1.18 fold enrichment (6-mer frequency, TF over GST control)	1.19 fold enrichment (6-mer frequency, TF over GST control)	1.17 fold enrichment (6-mer frequency, TF over GST control)	1.15 fold enrichment (6-mer frequency, TF over GST control)	1.25 fold enrichment (6-mer frequency, TF over GST control)	1.16 fold enrichment (6-mer frequency, TF over GST control)	1.12 fold enrichment (6-mer frequency, TF over GST control)	1.19 fold enrichment (6-mer frequency, TF over GST control)	1.29 fold enrichment (6-mer frequency, TF over GST control)
CCTTGT	1.33 fold enrichment (6-mer frequency, TF over GST control)	1.29 fold enrichment (6-mer frequency, TF over GST control)	1.25 fold enrichment (6-mer frequency, TF over GST control)	1.37 fold enrichment (6-mer frequency, TF over GST control)	1.23 fold enrichment (6-mer frequency, TF over GST control)	1.24 fold enrichment (6-mer frequency, TF over GST control)	1.25 fold enrichment (6-mer frequency, TF over GST control)	1.28 fold enrichment (6-mer frequency, TF over GST control)	1.18 fold enrichment (6-mer frequency, TF over GST control)
AATCCG	1.53 fold enrichment (6-mer frequency, TF over GST control)	1.62 fold enrichment (6-mer frequency, TF over GST control)	1.44 fold enrichment (6-mer frequency, TF over GST control)	1.84 fold enrichment (6-mer frequency, TF over GST control)	1.5 fold enrichment (6-mer frequency, TF over GST control)	1.55 fold enrichment (6-mer frequency, TF over GST control)	1.59 fold enrichment (6-mer frequency, TF over GST control)	1.68 fold enrichment (6-mer frequency, TF over GST control)	1.5 fold enrichment (6-mer frequency, TF over GST control)
ACGCCC	1.22 fold enrichment (6-mer frequency, TF over GST control)	1.21 fold enrichment (6-mer frequency, TF over GST control)	1.25 fold enrichment (6-mer frequency, TF over GST control)	1.11 fold enrichment (6-mer frequency, TF over GST control)	1.21 fold enrichment (6-mer frequency, TF over GST control)	1.18 fold enrichment (6-mer frequency, TF over GST control)	1.11 fold enrichment (6-mer frequency, TF over GST control)	1.14 fold enrichment (6-mer frequency, TF over GST control)	1.11 fold enrichment (6-mer frequency, TF over GST control)
TGTCCT	1.37 fold enrichment (6-mer frequency, TF over GST control)	1.38 fold enrichment (6-mer frequency, TF over GST control)	1.58 fold enrichment (6-mer frequency, TF over GST control)	1.38 fold enrichment (6-mer frequency, TF over GST control)	1.5 fold enrichment (6-mer frequency, TF over GST control)	1.52 fold enrichment (6-mer frequency, TF over GST control)	1.44 fold enrichment (6-mer frequency, TF over GST control)	1.54 fold enrichment (6-mer frequency, TF over GST control)	1.41 fold enrichment (6-mer frequency, TF over GST control)
TGGTTC	1.45 fold enrichment (6-mer frequency, TF over GST control)	1.33 fold enrichment (6-mer frequency, TF over GST control)	1.35 fold enrichment (6-mer frequency, TF over GST control)	1.29 fold enrichment (6-mer frequency, TF over GST control)	1.28 fold enrichment (6-mer frequency, TF over GST control)	1.31 fold enrichment (6-mer frequency, TF over GST control)	1.32 fold enrichment (6-mer frequency, TF over GST control)	1.37 fold enrichment (6-mer frequency, TF over GST control)	1.32 fold enrichment (6-mer frequency, TF over GST control)
TGGCCC	1.02 fold enrichment (6-mer frequency, TF over GST control)	1.13 fold enrichment (6-mer frequency, TF over GST control)	1.24 fold enrichment (6-mer frequency, TF over GST control)	1.13 fold enrichment (6-mer frequency, TF over GST control)	1.05 fold enrichment (6-mer frequency, TF over GST control)	1.02 fold enrichment (6-mer frequency, TF over GST control)	1.17 fold enrichment (6-mer frequency, TF over GST control)	1.12 fold enrichment (6-mer frequency, TF over GST control)	1.16 fold enrichment (6-mer frequency, TF over GST control)
AAGCTC	1.22 fold enrichment (6-mer frequency, TF over GST control)	1.22 fold enrichment (6-mer frequency, TF over GST control)	1.25 fold enrichment (6-mer frequency, TF over GST control)	1.17 fold enrichment (6-mer frequency, TF over GST control)	1.2 fold enrichment (6-mer frequency, TF over GST control)	1.15 fold enrichment (6-mer frequency, TF over GST control)	1.12 fold enrichment (6-mer frequency, TF over GST control)	1.11 fold enrichment (6-mer frequency, TF over GST control)	1.09 fold enrichment (6-mer frequency, TF over GST control)
